In PubChem BioAssay (Tox21) one finds Potency data, which are given here for 40 molecules.

Each structure is given as a SMILES string. Inconclusive results are not listed. Entries that show only a call come without a potency. The source made the active and inactive calls. Calls follow the shape of the dose curve; as a rule, active = well fitted cell-killing curve with a large enough effect in the repeat runs (not every such curve was filed as active); inconclusive = weak or mixed curves, or effect the other way; inactive = no such curve, though single readings can be large or run the other way.
Potency is read from the fitted curve at half-maximal effect.

This test can be described thus: qHTS assay to identify small molecule antagonists of the estrogen related receptor signaling pathway with the pleiotropic PPARgamma coactivator (PGC) from Tox21 10K library - cell viability counter screen (AID 1224840). Also: nearly all actives have a fitted effect of over 40% in size. The settings on record: PGC/ERR reporter cells viability, CellTiter-Fluor, 17.5 h; series mostly up to 92.4 µM. An excerpt: National Center for Advancing Translational Sciences [NCATS]
NIH Chemical Genomics Center [NCGC]
U.S. Environmental Protection Agency [EPA]
National Institutes of Environmental Health Sciences [NIEHS]
National Toxicology Program [NTP]
U.S. Food and Drug Administration [FDA]
Estrogen related receptors (ERRs), the first orphan nuclear receptors discovered, play an important role in the control of cellular energy metabolism. ERRs are required for high-energy production in response to the environmental challenges. The pleiotropic PPARgamma coactivator (PGC) is a major partner of ERR and a key regulator in energy homeostasis. Together they have been implicated in the etiology of metabolic disorders such as Type 2 diabetes and metabolic syndrome. ERR-alpha was also identified as an adverse marker for breast cancer progression; ERR-alpha-positive tumors have a poor prognosis. To screen and to identify environmental compounds that perturb the ERR and PGC/ERR signaling pathways could provide valuable information for potential therapeutic or preventive measures in the treatment of metabolic disease. To differentiate true PGC/ERR antagonists or agonist from cytotoxic substances, the assay is multiplexed with cell viability assay.
Tox21 Assay Protocol Summary:
The PGC/ERR cells were dispensed at 2,000 cells/5 ul/well in 1536-well white plates using a Multidrop dispenser. After the assay plates were incubated at a 37 C/5% CO2 incubator for 6 hours, 23 nL of compounds dissolved in DMSO, positive and negative controls or DMSO only was transferred to the assay plate by a pin tool. The plates were incubated at 37 C for 17.5 hours. 1 ul/well of CellTiter-Fluor reagent was added into the assay plates using a Flying Reagent Dispenser. After 30-minute incubation at 37 C/5% CO2, the fluorescence intensity in the plates was measured using a ViewLux plate reader.
(In qHTS, concentration-response curves come from the screen itself.)
In the case of `CN(C)CCC=C1c2ccccc2C=Cc2ccccc21`, the Potency entry is “inactive”.

Regarding `C=CCc1ccccc1OCC(O)CNC(C)C` (stereo not given), the Potency result is “inactive”.

Consider `OCCOCC#CCOCCO`, for which the Potency result is “inactive”.

`CN1CCCN=C1COC(=O)C(O)(c1ccccc1)C1CCCCC1` (stereo not given): the Potency entry was “inactive”.

For the molecule `CCCCCCCC/C=C\CCCCCCCCO`, the Potency entry was “inactive”.

On to `O=C(OCC(O)CO)c1ccccc1Nc1ccnc2cc(Cl)ccc12` (stereo not given), for which the Potency result is “inactive”.

Regarding `CNC(=O)c1cnn(-c2nc(N)c3ncn([C@@H]4O[C@H](CO)[C@@H](O)[C@H]4O)c3n2)c1`, the Potency result was “inactive”.

In the case of `Cc1ccc(OC(=O)c2ccccc2O)cc1`, the Potency entry was “inactive”.

Regarding `NC1[C@H]2CN(c3nc4c(cc3F)c(=O)c(C(=O)O)cn4-c3ccc(F)cc3F)C[C@@H]12` (stereo not given in full), the Potency entry was “inactive”.

On to `CCOC(=O)OC(C)OC(=O)[C@@H]1N2C(=O)[C@@H](NC(=O)[C@H](N)c3ccccc3)[C@H]2SC1(C)C` (stereo not given in full), for which the Potency result is “inactive”.

Regarding `COc1ccccc1N1CCN(CC(O)COc2cccc3ccccc23)CC1` (stereo not given), the Potency result was “inactive”.

`O=C(/C=C/c1ccccc1)OCCc1ccccc1`: the Potency result was “inactive”.

Take `C[C@@H]1CN(CCCn2c3ccccc3c3ccccc32)C[C@H](C)N1`: the Potency was 26.6 µM (active).

In the case of `CC[N+](CC)(CCNC(=O)C(=O)NCC[N+](CC)(CC)Cc1ccccc1Cl)Cc1ccccc1Cl`, the Potency entry was “inactive”.

Regarding `O=C1NCCN1CCO`, the Potency entry was “inactive”.

For the molecule `CC(=O)OCC(=O)NCCCOc1cccc(CN2CCCCC2)c1`, the Potency entry was “inactive”.

For the molecule `C=C/C(C)=C/C/C=C(\C)CCC=C(C)C`, the Potency entry was “inactive”.

With `N#CCCN(CCO)CCO`, the Potency entry is “inactive”.

Take `C=C1C[C@@]23CC[C@H]4[C@@](C)(CCC[C@@]4(C)C(=O)O[C@@H]4O[C@H](CO)[C@@H](O)[C@H](O)[C@H]4O)[C@@H]2CC[C@]1(O[C@@H]1O[C@H](CO)[C@@H](O)[C@H](O[C@@H]2O[C@H](CO)[C@@H](O)[C@H](O)[C@H]2O)[C@H]1O[C@@H]1O[C@H](CO)[C@@H](O)[C@H](O)[C@H]1O)C3`: the Potency result was “inactive”.

In the case of `Oc1cc2c(cc1O)[C@H]1c3ccc(O)c(O)c3OC[C@@]1(O)C2`, the Potency was 27.6 µM (active).

Regarding `CC1CC(OC(=O)C(O)c2ccccc2)CC(C)(C)N1C` (stereo not given), the Potency result is “inactive”.

As for `O=C=Nc1ccc(Cl)c(Cl)c1`, the Potency result was “inactive”.

As to `Cc1cccc(O)c1N`, the Potency result is “inactive”.

On to `Cc1cscn1`, for which the Potency entry is “inactive”.

In the case of `CCc1ccccc1`, the Potency result was “inactive”.

Regarding `CCCCCC[C@@H](O)C/C=C\CCCCCCCC(=O)OCC(O)CO` (stereo not given in full), the Potency result was “inactive”.

Turning to `FC(F)(F)c1ccccc1Cl`, the Potency entry was “inactive”.

For `CCC(C)COC(C)=O` (stereo not given), the Potency result was “inactive”.

For the molecule `Cc1ccccc1S`, the Potency result was “inactive”.

For `C=Cc1ccc(S(=O)(=O)O)cc1`, the Potency result was “inactive”.

For `COC(=O)CCS`, the Potency entry was “inactive”.

Turning to `CCOC(=O)c1ccc(I)cc1`, the Potency result was “inactive”.

For `Cc1cc2c(OCC(CNC(C)(C)C)OC(=O)c3ccccc3)cccc2[nH]1` (stereo not given), the Potency result is “inactive”.

On to `Nc1ncnc2c1ncn2[C@H]1CC[C@@H](CO)O1`, for which the Potency entry is “inactive”.

`O=C(OC(=O)c1ccccc1)c1ccccc1`: the Potency result was “inactive”.

With `O=C(Nc1cccc2c(=O)cc(-c3nn[nH]n3)oc12)c1ccc(OCCCCc2ccccc2)cc1`, the Potency entry is “inactive”.

Take `O=C=Nc1cccc(C(F)(F)F)c1`: the Potency result is “inactive”.

As for `NCCNCCO`, the Potency result was “inactive”.

Take `O=C(/C=C/c1ccc(O)c(O)c1)O[C@@H]1C[C@@](OC(=O)/C=C/c2ccc(O)c(O)c2)(C(=O)O)C[C@@H](O)[C@@H]1O`: the Potency entry was “inactive”.

Take `CCCCCC[C@@H](O)C/C=C\CCCCCCCC(=O)O`: the Potency entry was “inactive”.
